From PubChem BioAssay AID493014 (National Center for Advancing Translational Sciences (NCATS), 2011)
The campaign covered roughly 340,000 compounds. About 170 (0.05%) were called active. Inconclusive results (about 26%) are left out. The entries come from a sample that favours actives as a whole. A number with no mark means an inactive call. Calls follow the shape of the dose curve; as a rule, active = well fitted inhibition curve with a large enough effect in the signal ratio, with a control signal flat (not every such curve was filed as active); inconclusive = small, poorly fitted or top-dose-only effect, or effect the other way, or a change in a side signal; inactive = flat fitted curve, though single readings scatter; the % refers to the signal ratio.

Experiment: qHTS Assay to Find Inhibitors of Chronic Active B-Cell Receptor Signaling
Details: ABC-DLBCL IkBa-CBG/CBR reporter, luminescence ratio, 4 h; series mostly up to 46.1 µM; activity change, negative = inhibition: at the top concentration
From the text: NIH Molecular Libraries Probe Production Network [MLPCN] NIH Chemical Genomics Center [NCGC] MLPCN Grant: 1 R03 DA031086-01A1 PI Name: Dr. R. Eric Davis NCGC Assay Overview: Diffuse large B-cell lymphoma (DLBCL) is the most common category of non-Hodgkin lymphoma, with ~20,000 new cases per year in the United States. DLBCL should be regarded as a collection of different neoplasms. Microarray gene expression analysis has defined two principal types of DLBCL, named for their similarity to normal B cell stages or activation states: a germinal center B-cell (GCB) type, and an activated B-cell (ABC) type. In ABC-DLBCL, a constitutive high-level activity of the NF-kappaB family of transcription factors has been observed (1) and NF-kappaB target genes are more highly expressed in ABC primary tumors than in GCB tumors. Functional studies have shown a constitutive high-level activity of the IkappaB (inhibitor of kappa-B) kinase (IKK) complex. […] Further analysis of DLBCL primary tumors for NF-kappaB target gene expression imply that although CARD11 is required for constitutive IKK activity in all ABC-DLBCL lines, mutations in CARD11 may be the root cause of IKK activation only in lines or tumors with such mutations. In other words, CARD11 mutations may explain NF-kappaB activation in only 10% of ABC-DLBCL cases. […] This process has been termed 'chronic active BCR signaling' (CABS). The goal of this screen is to find small-molecule inhibitors of the CABS pathway found in ABC-DLBCL lines using a cell-based assay that measures IkappaBalpa stability, which has already been extensively validated in the OCI-Ly3 line (PubChem AID:445; REF: 4). […] The assay uses green (CBG68) and red (CBR) emitting beetle luciferases [Chroma-GloTM developed by Promega Corp.] where the green luciferase is fused to IkappaBalpha and the red luciferase is present in its native state. Both luciferase genes are stably present in the TMD8 human ABC DLBCL cell line, but their expression is under the control of tetracycline-inducible promoters. Following the addition of doxycycline to induce expression of the luciferases, the green luminescence in control cultures rises only slowly because the CBG fusion partner IkappaBalpha is targeted by IKK activity for rapid degradation. In contrast, green luminescence rises rapidly in the presence of proteasome inhibitors or IKK inhibitors. The rise in red luminescence of CBR is not affected by proteasome or IKK inhibitors, and serves as normalization for cell number and nonspecific effects. Compounds were screened as a concentration-titration series that ranged from 46 uM to 3 nM.
NCGC Assay Protocol Summary: Cells were seeded in 1536-well plates at 5000 cells/4uL in IMDM medium containing 0.5% FBS, w/o phenol red, 1% penicillin/streptomycin. Then, 23 nL of compounds or DMSO were delivered to each well using a pin tool. One uL 20ng/ml doxycycline was then dispensed into white solid 1536-well plates and the plates were incubated at 37C/5% C02 in a cell incubator for 4 hrs. Then 4 uL luminescent substrate mix (in-house prepared: 150 mM Tris-Cl, pH 7.6, 3 mM MgCl2, 1% Triton X-100, 5 mM DTT, 0.2 mM CoA, 0.15 mM ATP, 5 mM D-luciferin, final concentrations) was added to each well. The plate was incubated at r.t. for 10-15 min. The plates were measured on a ViewLux plate reader for green luminescence (540/20 nm filter) and red luminescence (618/8 nm filter). The green and red luminescent signals were corrected for red and green luminescence filter overlap using previously determined filter calibration constants (determined using the procedure outlined in the Promega Technical Manual; REF 4). The %Activity was determined from the ratio of corrected green/red luminescent values. MG132 were used as control. […] Red luminescent %Activity was normalized to the difference between red luminesence in basal cells (0%Activity) and zero luminescence (-100% Activity). […]
Potency is read from the fitted curve at half-maximal effect.

| SMILES | activity change, negative = inhibition [%] | Potency |
| --- | --- | --- |
| CN(c1ccccc1)S(=O)(=O)c1cc(C(=O)N2CCN(c3ncccn3)CC2)ccc1Cl | 3.2 | – |
| CCCOc1ccccc1C1CC(=O)Nc2cc3c(cc21)OCO3 (stereo not given) | – | 23.1 µM (active) |
| COc1cc(OC)cc(-c2c(-c3cccs3)c3cc(-c4ccc(OC)cc4F)ccc3n2C)c1 | 4.81 | – |
| O=C1OC[C@@H]2CCCN2C(=O)[C@H](CC(=O)N(CCO)Cc2ccccc2)C/C=C\CC[C@@H]1Cc1ccc(F)cc1 | 0.374 | – |
| COc1cc(C(c2c(NC(=O)c3ccco3)sc(C)c2C)N2CCOCC2)cc(OC)c1OC (stereo not given) | 2.54 | – |
| CCC1=Nc2cc(C(=O)NCCCN3CCOCC3)ccc2Sc2ccc(Br)cc21 | 2.34 | – |
| CN(CC(=O)Nc1ccc(Cl)c(C(F)(F)F)c1)C(=O)CCC(=O)c1ccccc1 | -4.03 | – |
| CCN1C(=O)[C@@H]2[C@@H](c3ccc(-c4ccccc4)cc3)N3CCCC[C@@]3(C(=O)OC)[C@@H]2C1=O | -13.7 | – |
| COc1cc(Cl)ccc1OCc1cc(C(=O)N(C)CCc2c(C)n[nH]c2C)no1 | -1.42 | – |
| Cc1cc(Cl)c2oc(C(=O)N(C)C(C)c3ccccn3)c(C)c2c1 (stereo not given) | 0.284 | – |
| CCN(CC)S(=O)(=O)c1ccc(CNC(=O)CN2C(=O)NC3(CCc4ccccc43)C2=O)cc1 (stereo not given) | -2.21 | – |
| CSCCC(NC(=O)c1ccccc1)C(=O)N1CCN(Cc2ccc(Cl)cc2)CC1 (stereo not given) | -5.22 | – |
| C#CCOCCOCCOCCNc1nc(N2CCN(C(=O)[C@H](CO)n3cc([C@@H](N)C(C)C)nn3)CC2)nc(N2CCN(C(=O)[C@H](CCC(=O)O)n3cc([C@@H](N)[C@H](C)CC)nn3)CC2)n1 | -0.657 | – |
| COc1ccc(-c2c(-c3cc(OC)cc(OC)c3)n(C)c3ccc(-c4ccn[nH]4)cc23)cc1 | -0.87 | – |
| CCN1C(=O)[C@@H]2[C@@H](c3ccc(-c4cccc(Cl)c4)cc3)N3CCC[C@@]3(C(=O)OC)[C@@H]2C1=O | 0.439 | – |
| Cc1ccc(-n2ncc(C(=O)NC3CC3)c2C2CCN(C(=O)OC(C)(C)C)CC2)c(C)c1 | 5.88 | – |
| CC(=O)c1c(C)[nH]c(C(=O)COC(=O)c2cccs2)c1C | -2.67 | – |
| COc1ccc(S(=O)(=O)N2CCCCC2)cc1NC(=O)c1cc([N+](=O)[O-])ccc1N1CCOCC1 | 5.45 | – |
| Cc1nn(Cc2ccccc2)c(C)c1C(=O)N1CCN(CC(=O)Nc2ccccc2Cl)CC1 | -1.85 | – |
| CCN(c1ccccc1)S(=O)(=O)c1ccc(C(=O)Nc2ccccc2OC)cc1 | 1.41 | – |
| Cc1ccc(N2C(=O)N3[C@@H]4c5ccccc5OC[C@@H]4[C@@H](c4ccccc4)[C@@]3(C)C2=O)cc1 | 0.331 | – |
| CCOC(=O)[C@@H]1[C@H]2COc3ccc(Br)cc3[C@H]2N2C(=O)N(c3ccc(C)cc3)C(=O)[C@@]12C | -0.0599 | – |
| COc1ccc(CCN(C)C(=O)C23CC4CC(CC(Cl)(C4)C2)C3)cc1OC | 0.382 | – |

| SMILES | activity change, negative = inhibition [%] | Potency |
| --- | --- | --- |
| Cc1ccc(S(=O)(=O)N(C)C)cc1NC(=O)CN1c2cccc3cccc(c23)S1(=O)=O | -4.26 | – |
| CN[C@H](C(=O)NC[C@H]1O[C@@H](n2cnc3c(N)ncnc32)[C@H](O)[C@@H]1O)[C@@H](C)OCc1ccccc1 | 6.59 | – |
| COc1ccc(-c2nc3c(s2)CCc2onc(-c4ccc(OC)cc4)c2-3)cc1 | 2.16 | – |
| CCCCC/C=C/C1=CC(=O)C[C@H](c2ccc(Cl)cc2)C1 | 7.14 | – |
| COc1cccc(N2CCN(CC(=O)Nc3ccnn3C3CCCC3)CC2)c1 | -0.74 | – |
| COC(=O)[C@]1(C)N[C@H](c2ccc(-c3ccc(Cl)c(Cl)c3)cc2)[C@@H]2C(=O)N(C)C(=O)[C@@H]21 | -4.17 | – |
| Cc1ccc(NC(=O)CCC(=O)N2CCC(c3ccccc3)=N2)cc1S(=O)(=O)N1CCCCC1 | 6.15 | – |
| Cc1cccc(Nc2nnc(SCC(=O)c3c(N)n(C4CC4)c(=O)[nH]c3=O)s2)c1C | 0.765 | – |
| C=C(C)CNc1cc(S(=O)(=O)N2CCOCC2)ccc1Oc1ccccc1 | 5.13 | – |
| COc1cc(OC)cc(-c2c(-c3ccc(F)cc3)c3cc(-c4ccc5cc[nH]c5c4)ccc3n2C)c1 | 8.48 | – |
| CCOC(=O)C1CCN(C(=O)CN2C(=O)NC(C)(c3ccc4cc(OC)ccc4c3)C2=O)CC1 (stereo not given) | -1.79 | – |
| CN(C)S(=O)(=O)c1cccc(NC(=O)COc2ccc3ccccc3c2)c1 | -4.65 | – |
| COc1ccc(S(=O)(=O)N(C)C[C@H]2Oc3c(NC(=O)Nc4ccc5c(c4)OCO5)cccc3C(=O)N([C@H](C)CO)C[C@@H]2C)cc1 | -0.56 | – |
| CN(C(=O)c1cccc(NC(=O)Cc2ccc([N+](=O)[O-])cc2)c1)C1CCC1 | -5.64 | – |
| O=C(CNC(=O)c1ccco1)NNC(=O)c1ccc(Br)cc1 | 5.31 | – |
| O=C(NCCC(=O)N1O[C@@H]2C=C[C@H]1C2)OCC1c2ccccc2-c2ccccc21 | 4.42 | – |
| CCOCc1c(C(=O)N2CCN(Cc3ccc(Br)s3)CC2)oc2ccccc12 | -2.34 | – |
| COc1cc(OC)cc(C(=O)N[C@H](C(=O)NNC(=O)c2ccc(Br)cc2)C(C)C)c1 | -0.119 | – |
| CC(C)(C)OC(=O)C[C@@H]1C/C=C\C[C@@H](CC(=O)NCCO)C(=O)N[C@H](Cc2c[nH]c3ccccc23)COC1=O | -1.8 | – |
| CNS(=O)(=O)c1cccc(C(=O)OCCCC(=O)c2ccccc2)c1 | -4.27 | – |
| COc1ccc(CNC(=O)C[C@H]2C[C@H](C(=O)N3CCOCC3)[C@@]3(C)c4[nH]c5cc(CCC(=O)N(C)C)ccc5c4CCN3C2=O)cc1OC | -3.2 | – |
| COc1ccc(-c2c(C#Cc3ccsc3)c3cc(-c4ccc(CN5CCOCC5)cc4)ccc3n2C)cc1 | 3.39 | – |
